# Assay results taken from PubChem BioAssay AID488984 (The Scripps Research Institute Molecular Screening Center, 2010).
# Unmarked numbers belong to inactive results. Active and inactive are the calls of the source. Rule as the data show it: active = inhibition above about 55%; inactive = the rest.
# System: SARS coronavirus 3C-like protease (3CLpro, nsp5)
# Assay: blockers of SARS 3CLpro activity – biochemical, fluorescence, set 2, late-stage follow-up (AID 488984)
# Settings: recombinant 3CLpro, fluorogenic peptide cleavage; at 100 µM; active compounds read high
row,SMILES,inhibition
1,CC(C)(C)NC(=O)C(c1cccnc1)N(C(=O)Cc1c[nH]c2ccccc12)c1ccc(F)cc1 (stereo not given),5.7%
2,CC(C)(C)NC(=O)C(c1ccsc1)N(C(=O)Cc1cccnc1)c1ccc(OCF)cc1 (stereo not given),56.1% (active)
3,CC(C)(C)NC(=O)C(c1cccnc1)N(C(=O)c1cccc2c1CCCC2)c1ccc(OCF)cc1 (stereo not given),16%
4,CC(C)(C)NC(=O)C(c1ccsc1)N(C(=O)c1ccco1)c1ccc(C(C)(C)C)cc1 (stereo not given),19.5%
5,CC(C)(C)NC(=O)C(c1ccsc1)N(C(=O)c1ccc(C(F)(F)F)nc1)C1CC1 (stereo not given),11.3%
6,CC(C)(C)NC(=O)C(c1cccnc1)N(C(=O)c1n[nH]c2ccccc12)c1ccc(OC(F)F)cc1 (stereo not given),24.6%
7,CC(C)c1ccc(N(C(=O)Cc2cccnc2)C(C(=O)NC(C)(C)C)c2ccsc2)cc1 (stereo not given),7.95%
8,CC(C)c1ccc(N(C(=O)c2ccco2)C(C(=O)NC(C)(C)C)c2cccnc2)cc1 (stereo not given),65.6% (active)
9,CC(C)(C)NC(=O)C(c1cccnc1)N(C(=O)Cc1cccnc1)C1CC1 (stereo not given),7.01%
10,CC(C)c1ccc(N(C(=O)Cc2c[nH]c3ccccc23)C(C(=O)NC(C)(C)C)c2ccsc2)cc1 (stereo not given),7.61%
11,CC(C)(C)NC(=O)C(c1cccnc1)N(C(=O)c1n[nH]c2ccccc12)c1ccc(F)cc1 (stereo not given),9.24%
12,CC(C)c1ccc(N(C(=O)Cc2cccnc2)C(C(=O)NC(C)(C)C)c2cccnc2)cc1 (stereo not given),2.83%
13,CC(C)(C)NC(=O)C(c1cccnc1)N(C(=O)Cc1cccc2ccccc12)c1ccc(C(C)(C)C)cc1 (stereo not given),19.6%
14,Cc1nccn1CC(=O)N(c1ccc(C(C)(C)C)cc1)C(C(=O)NC(C)(C)C)c1ccsc1 (stereo not given),0.41%
15,CC(C)(C)NC(=O)C(c1cccnc1)N(C(=O)c1cccc2c1CCCC2)c1ccc(C(C)(C)C)cc1 (stereo not given),12.7%
16,CC(C)(C)NC(=O)C(c1cccnc1)N(C(=O)c1ccc(C(F)(F)F)nc1)c1ccc(C(C)(C)C)cc1 (stereo not given),8.39%
17,CC(C)(C)NC(=O)C(c1ccsc1)N(C(=O)Cn1cnc2ccccc21)c1ccc(N)cc1 (stereo not given),12.6%
18,Cc1nccn1CC(=O)N(c1ccc(NC(=O)C(C)C)cc1)C(C(=O)NC(C)(C)C)c1ccsc1 (stereo not given),7.94%

row,SMILES,inhibition
1,CC(C)(C)NC(=O)C(c1cccnc1)N(C(=O)c1ccc(C#N)cc1)C1CC1 (stereo not given),-4.03%
2,CC(C)(C)NC(=O)C(c1ccsc1)N(C(=O)Cc1cccc2ccccc12)C1CC1 (stereo not given),16.5%
3,CC(C)(C)NC(=O)C(c1ccsc1)N(C(=O)c1ccc(C#N)cc1)c1ccc(OCF)cc1 (stereo not given),17.8%
4,CCC(=O)Nc1ccc(N(C(=O)Cn2ccnc2C)C(C(=O)NC(C)(C)C)c2ccsc2)cc1 (stereo not given),5.34%
5,CC(C)c1ccc(N(C(=O)Cc2cccc3ccccc23)C(C(=O)NC(C)(C)C)c2ccsc2)cc1 (stereo not given),8.43%
6,CC(C)(C)NC(=O)C(c1ccsc1)N(C(=O)c1n[nH]c2ccccc12)c1ccc(C(C)(C)C)cc1 (stereo not given),17.9%
7,CC(C)c1ccc(N(C(=O)c2ccc(C#N)cc2)C(C(=O)NC(C)(C)C)c2ccsc2)cc1 (stereo not given),-5.45%
8,CC(C)(C)NC(=O)C(c1cccnc1)N(C(=O)c1ccc(C(F)(F)F)nc1)c1ccc(F)cc1 (stereo not given),10.5%
9,CC(C)(C)NC(=O)C(c1ccsc1)N(C(=O)Cc1c[nH]c2ccccc12)c1ccc(OCF)cc1 (stereo not given),35.6%
10,CC(C)(C)NC(=O)C(c1ccsc1)N(C(=O)Cc1c[nH]c2ccccc12)c1ccc(C(C)(C)C)cc1 (stereo not given),26.3%
11,CC(C)c1ccc(N(C(=O)c2ccc(C(F)(F)F)nc2)C(C(=O)NC(C)(C)C)c2ccsc2)cc1 (stereo not given),8.21%
12,CC(C)(C)NC(=O)C(c1cccnc1)N(C(=O)Cc1cccc2ccccc12)c1ccc(F)cc1 (stereo not given),-7.86%
13,CC(C)c1ccc(N(C(=O)c2ccco2)C(C(=O)NC(C)(C)C)c2ccsc2)cc1 (stereo not given),6.57%
14,CC(C)(C)NC(=O)C(c1ccsc1)N(C(=O)c1cccc2c1CCCC2)c1ccc(F)cc1 (stereo not given),14.4%
15,CCC(=O)Nc1ccc(N(C(=O)Cn2cnc3ccccc32)C(C(=O)NC(C)(C)C)c2ccsc2)cc1 (stereo not given),61.1% (active)
16,CC(C)(C)NC(=O)C(c1cccnc1)N(C(=O)c1ccc(C(F)(F)F)nc1)C1CC1 (stereo not given),5.34%
17,CC(C)(C)NC(=O)C(c1cccnc1)N(C(=O)c1ccc(C(F)(F)F)nc1)c1ccc(OCF)cc1 (stereo not given),13.7%
